# Measurements published in the supplement of paper PMC10849652.
# About 7,900 targets were measured; listed, in parts, are those with a hit and a random draw of the rest. About 0.6% of all pairs of compound and target were hits. Unmarked numbers belong to inactive results.
# Legend:
# Test in all cases: log2 fold change, soluble protein after heating vs DMSO (PISA); higher = thermal stabilisation; K562 cells, 10 uM, 30 min; active = over 0.2 and 3.5 SD of the protein, either way, in both replicates (recomputed)
# [1] = compound: C1=CC=C(C=C1)[C@H](COC2=CC3=C(C=C2)NC(=O)N3)NC(=O)C4=CC=CN(C4=O)CC5=CC(=C(C=C5)F)F
# How it was run: (§1)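 K562 cells at 2×10^6 cells/mL were treated with 10 μM compound for 30 min. Aliquots were heated for 3 min across 48°C-58°C, pooled, and extracted in PBS with 0.5% NP-40 at 4°C; soluble protein was the supernatant after 21,000xg for 90 min. Soluble protein was quantified by TMTpro 16plex LC-MS/MS with channel sums equalised, and reported as log2 fold change in thermal stability against DMSO controls, with values from duplicates.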
# [2] = compound: CC1=C(SC2=C1C(=N[C@H](C3=NN=C(N32)C)CC(=O)N)C4=CC=C(C=C4)Cl)C
# How it was run: as §1
# [3] = compound: CC1=C2C(=CC=C1)N=C(N(C2=O)C3=CC=CC=C3C)CN4C=NC5=C(N=CN=C54)N
# How it was run: as §1
# [4] = compound: Cc1sc2c(c1C)C(c1ccc(Cl)cc1)=N[C@@H](CC(=O)OC(C)(C)C)c1nnc(C)n1-2
# How it was run: as §1
# [5] = compound: c1ccc([C@@H]2C[C@H]2NC2CCNCC2)cc1
# How it was run: as §1
# UniProt P39656, sequence (P39656 whole entry, looked up): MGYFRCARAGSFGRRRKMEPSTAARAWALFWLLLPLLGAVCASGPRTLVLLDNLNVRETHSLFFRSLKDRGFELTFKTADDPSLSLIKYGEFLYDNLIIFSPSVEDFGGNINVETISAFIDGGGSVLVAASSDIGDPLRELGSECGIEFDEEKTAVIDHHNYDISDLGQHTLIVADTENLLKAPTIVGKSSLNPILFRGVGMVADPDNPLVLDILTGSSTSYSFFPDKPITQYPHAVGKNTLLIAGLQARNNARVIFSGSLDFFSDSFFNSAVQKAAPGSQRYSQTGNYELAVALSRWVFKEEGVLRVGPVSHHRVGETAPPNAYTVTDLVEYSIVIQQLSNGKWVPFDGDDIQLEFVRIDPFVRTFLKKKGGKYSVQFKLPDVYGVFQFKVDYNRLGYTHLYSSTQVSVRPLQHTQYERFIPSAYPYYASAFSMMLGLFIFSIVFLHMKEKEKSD
# UniProt Q9BV94, sequence (Q9BV94 whole entry, looked up): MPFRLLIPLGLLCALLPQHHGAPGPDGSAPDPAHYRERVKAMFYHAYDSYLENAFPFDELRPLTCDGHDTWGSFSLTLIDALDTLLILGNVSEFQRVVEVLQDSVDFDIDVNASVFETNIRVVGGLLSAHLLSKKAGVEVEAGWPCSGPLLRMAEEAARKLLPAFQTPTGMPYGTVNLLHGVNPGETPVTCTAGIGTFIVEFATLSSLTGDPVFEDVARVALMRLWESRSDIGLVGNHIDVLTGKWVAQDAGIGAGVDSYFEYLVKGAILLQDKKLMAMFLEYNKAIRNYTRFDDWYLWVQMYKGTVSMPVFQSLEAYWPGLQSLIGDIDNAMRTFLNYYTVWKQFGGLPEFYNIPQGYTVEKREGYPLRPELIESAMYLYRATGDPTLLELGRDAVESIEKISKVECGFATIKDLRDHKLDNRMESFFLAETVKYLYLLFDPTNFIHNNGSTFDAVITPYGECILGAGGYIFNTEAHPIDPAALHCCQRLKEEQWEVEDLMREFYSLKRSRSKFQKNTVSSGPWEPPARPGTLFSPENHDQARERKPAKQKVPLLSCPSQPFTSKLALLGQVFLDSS
# UniProt Q86UK5, sequence (Q86UK5 whole entry, looked up): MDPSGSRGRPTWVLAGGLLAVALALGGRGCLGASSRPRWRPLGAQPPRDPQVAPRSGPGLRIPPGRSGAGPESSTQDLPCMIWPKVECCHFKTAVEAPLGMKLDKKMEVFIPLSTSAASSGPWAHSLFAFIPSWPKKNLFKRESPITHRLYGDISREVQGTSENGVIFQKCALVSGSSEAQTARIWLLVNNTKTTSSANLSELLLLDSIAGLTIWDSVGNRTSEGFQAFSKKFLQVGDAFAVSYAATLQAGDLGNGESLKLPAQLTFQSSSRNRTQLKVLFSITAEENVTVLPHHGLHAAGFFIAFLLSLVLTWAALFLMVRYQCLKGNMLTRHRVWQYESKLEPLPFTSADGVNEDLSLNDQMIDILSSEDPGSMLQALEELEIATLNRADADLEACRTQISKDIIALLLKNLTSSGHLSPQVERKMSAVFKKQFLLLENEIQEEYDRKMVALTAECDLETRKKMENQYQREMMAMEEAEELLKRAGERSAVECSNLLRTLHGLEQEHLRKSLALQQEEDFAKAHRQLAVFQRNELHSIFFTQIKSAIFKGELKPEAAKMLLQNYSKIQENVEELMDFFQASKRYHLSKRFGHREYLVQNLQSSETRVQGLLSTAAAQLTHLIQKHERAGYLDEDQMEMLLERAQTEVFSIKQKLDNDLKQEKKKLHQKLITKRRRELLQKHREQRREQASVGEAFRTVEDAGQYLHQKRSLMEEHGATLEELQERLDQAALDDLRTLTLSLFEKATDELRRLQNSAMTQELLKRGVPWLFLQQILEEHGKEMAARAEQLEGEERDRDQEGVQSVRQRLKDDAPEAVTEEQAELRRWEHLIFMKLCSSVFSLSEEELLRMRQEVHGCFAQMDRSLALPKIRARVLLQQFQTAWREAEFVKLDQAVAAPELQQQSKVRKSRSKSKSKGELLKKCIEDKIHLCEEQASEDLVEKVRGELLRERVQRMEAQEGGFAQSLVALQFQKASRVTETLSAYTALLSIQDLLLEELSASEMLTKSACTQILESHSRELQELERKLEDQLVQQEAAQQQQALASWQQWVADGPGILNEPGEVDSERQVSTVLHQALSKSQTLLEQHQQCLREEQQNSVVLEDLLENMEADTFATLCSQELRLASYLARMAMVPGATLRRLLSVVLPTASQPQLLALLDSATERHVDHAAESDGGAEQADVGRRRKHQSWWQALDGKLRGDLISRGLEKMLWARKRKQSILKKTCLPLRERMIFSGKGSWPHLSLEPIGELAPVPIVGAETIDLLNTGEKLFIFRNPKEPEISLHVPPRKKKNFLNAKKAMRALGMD
# UniProt Q8N3D4, sequence (Q8N3D4 whole entry, looked up): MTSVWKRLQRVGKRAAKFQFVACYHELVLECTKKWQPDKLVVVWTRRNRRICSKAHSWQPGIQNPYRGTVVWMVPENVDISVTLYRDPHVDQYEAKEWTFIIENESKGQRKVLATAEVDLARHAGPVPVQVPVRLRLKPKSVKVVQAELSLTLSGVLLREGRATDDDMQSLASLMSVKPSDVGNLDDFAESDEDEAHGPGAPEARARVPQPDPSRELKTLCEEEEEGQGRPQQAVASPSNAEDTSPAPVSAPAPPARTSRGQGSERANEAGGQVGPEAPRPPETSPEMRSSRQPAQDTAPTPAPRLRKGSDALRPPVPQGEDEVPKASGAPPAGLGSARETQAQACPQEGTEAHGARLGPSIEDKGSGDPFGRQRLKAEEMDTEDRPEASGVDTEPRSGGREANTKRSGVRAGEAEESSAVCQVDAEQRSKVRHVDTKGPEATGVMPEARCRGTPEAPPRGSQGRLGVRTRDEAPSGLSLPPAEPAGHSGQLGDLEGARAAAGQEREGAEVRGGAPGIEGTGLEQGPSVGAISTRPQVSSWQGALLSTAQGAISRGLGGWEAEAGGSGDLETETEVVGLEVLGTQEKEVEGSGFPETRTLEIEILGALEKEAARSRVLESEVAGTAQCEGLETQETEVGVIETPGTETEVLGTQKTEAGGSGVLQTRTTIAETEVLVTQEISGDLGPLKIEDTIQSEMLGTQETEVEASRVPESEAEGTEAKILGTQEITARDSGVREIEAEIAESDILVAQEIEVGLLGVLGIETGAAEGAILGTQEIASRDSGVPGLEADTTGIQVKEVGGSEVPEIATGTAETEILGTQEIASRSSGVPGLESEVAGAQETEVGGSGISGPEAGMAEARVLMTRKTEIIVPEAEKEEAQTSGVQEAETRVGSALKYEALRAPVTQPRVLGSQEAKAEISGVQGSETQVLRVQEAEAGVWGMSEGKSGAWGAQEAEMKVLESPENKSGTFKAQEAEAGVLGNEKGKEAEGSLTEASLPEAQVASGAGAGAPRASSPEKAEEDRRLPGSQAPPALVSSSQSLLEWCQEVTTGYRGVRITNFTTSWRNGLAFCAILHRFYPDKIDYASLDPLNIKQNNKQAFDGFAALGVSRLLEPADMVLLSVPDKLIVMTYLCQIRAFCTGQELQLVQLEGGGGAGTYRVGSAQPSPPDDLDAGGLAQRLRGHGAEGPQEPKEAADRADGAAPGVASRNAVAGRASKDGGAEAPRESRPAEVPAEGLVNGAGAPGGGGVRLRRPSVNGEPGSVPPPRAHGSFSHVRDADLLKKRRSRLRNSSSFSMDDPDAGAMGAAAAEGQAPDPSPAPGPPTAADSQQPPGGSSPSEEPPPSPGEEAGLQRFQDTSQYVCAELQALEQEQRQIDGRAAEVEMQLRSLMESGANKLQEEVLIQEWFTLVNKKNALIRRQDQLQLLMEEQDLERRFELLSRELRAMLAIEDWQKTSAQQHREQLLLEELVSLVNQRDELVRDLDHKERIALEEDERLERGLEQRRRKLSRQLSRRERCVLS
# UniProt Q9UJU6, sequence (Q9UJU6 whole entry, looked up): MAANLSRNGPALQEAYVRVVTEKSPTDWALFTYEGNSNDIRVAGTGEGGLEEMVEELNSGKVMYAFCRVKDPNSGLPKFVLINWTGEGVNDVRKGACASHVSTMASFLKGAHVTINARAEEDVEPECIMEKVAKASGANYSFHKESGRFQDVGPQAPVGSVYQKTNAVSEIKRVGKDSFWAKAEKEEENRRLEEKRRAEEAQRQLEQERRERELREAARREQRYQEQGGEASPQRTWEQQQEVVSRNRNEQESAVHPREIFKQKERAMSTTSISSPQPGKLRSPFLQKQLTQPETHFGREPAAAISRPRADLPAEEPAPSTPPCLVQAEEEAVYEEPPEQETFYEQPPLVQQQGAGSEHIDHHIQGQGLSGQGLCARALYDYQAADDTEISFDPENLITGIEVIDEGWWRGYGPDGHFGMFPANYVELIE
# UniProt Q9NQI0, sequence (Q9NQI0 whole entry, looked up): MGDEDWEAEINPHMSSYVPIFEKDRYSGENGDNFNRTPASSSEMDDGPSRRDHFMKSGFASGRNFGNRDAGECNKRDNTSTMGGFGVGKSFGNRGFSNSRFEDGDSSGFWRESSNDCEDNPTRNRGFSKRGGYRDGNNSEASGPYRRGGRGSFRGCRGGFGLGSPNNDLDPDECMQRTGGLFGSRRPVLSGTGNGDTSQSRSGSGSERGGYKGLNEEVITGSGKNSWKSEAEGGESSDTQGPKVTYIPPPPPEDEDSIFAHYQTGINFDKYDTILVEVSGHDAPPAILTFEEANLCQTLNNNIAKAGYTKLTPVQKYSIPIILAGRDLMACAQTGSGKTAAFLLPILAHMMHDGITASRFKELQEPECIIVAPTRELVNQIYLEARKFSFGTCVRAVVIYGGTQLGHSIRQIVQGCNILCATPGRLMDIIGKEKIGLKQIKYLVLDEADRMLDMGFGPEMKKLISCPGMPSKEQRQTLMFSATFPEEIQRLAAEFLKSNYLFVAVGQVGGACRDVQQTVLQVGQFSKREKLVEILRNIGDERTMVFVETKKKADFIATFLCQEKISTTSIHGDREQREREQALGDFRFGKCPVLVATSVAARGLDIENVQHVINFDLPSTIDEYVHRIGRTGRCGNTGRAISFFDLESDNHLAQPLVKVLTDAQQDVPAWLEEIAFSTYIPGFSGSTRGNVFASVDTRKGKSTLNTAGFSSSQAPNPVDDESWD
Target,log2 fold change [1],log2 fold change [2],log2 fold change [3],log2 fold change [4],log2 fold change [5]
DBR1 (UniProt Q9UK59),0.023,0,0,0.017,0.057
DHCR24 (UniProt Q15392),0.099,-0.035,0.14,0.036,-0.012
FAAP100 (UniProt Q0VG06),-0.243,0.078,0.017,-0.073,0.067
FAM193B (UniProt Q96PV7),-0.115,0.011,-0.103,0.273,-0.115
DHPS (UniProt M0R1T2),-0.155,–,–,–,–
FAM160B1 (UniProt Q5W0V3),-0.005,0.026,-0.01,-0.022,-0.041
CWC27 (UniProt Q6UX04),-0.039,0.097,0.103,-0.03,-0.001
FAM50A (UniProt Q14320),-0.026,0.032,0.033,-0.025,0.007
DYNC1LI2 (UniProt O43237),-0.04,-0.071,0.035,-0.028,0.013
ECPAS (UniProt Q5VYK3),-0.127,0.047,0.112,-0.032,-0.01
DOCK8 (UniProt Q8NF50),0.096,-0.223,-0.01,0.152,-0.087
EIF2AK1 (UniProt Q9BQI3),0.025,-0.036,-0.051,0.025,0.018
FAM160A2 isoform 2 (UniProt Q8N612),-0.027,-0.054,0.343,0.148,-0.344
DHCR7 (UniProt Q9UBM7),-0.061,0,0.093,-0.186,1.06 (active)
DTYMK (UniProt P23919),-0.064,0.082,-0.02,-0.003,-0.014
DNAJB1 (UniProt M0R128),-0.843 (active),0.006,0.106,0.078,0.061
CUX1 isoform 3 (UniProt P39880),0,0.025,0.034,-0.009,0.016
DHRS3 (UniProt O75911),0.007,0.068,0.057,0.017,-0.024
DMAC1 (UniProt Q96GE9),0.058,-0.041,0.05,-0.085,0.023
DUS3L (UniProt Q96G46),0.073,0.04,-0.057,-0.007,0.007
DBNL isoform 3 (UniProt Q9UJU6),-0.096,0.002,0.045,0.029,0.01
CTSZ (UniProt Q9UBR2),-0.003,0.009,0.032,0.039,-0.01
EOGT (UniProt Q5NDL2),0.013,-0.074,0.056,-0.032,0.077
DNAJC1 (UniProt Q96KC8),-0.024,0.054,0.08,-0.015,0.052
EHBP1L1 (UniProt Q8N3D4),-0.016,0.065,0.052,-0.022,-0.051
EZH2 isoform 2 (UniProt Q15910),0.023,-0.056,-0.14,0.016,-0.034
DCTN1 isoform 4 (UniProt Q14203),-0.052,-0.021,0.096,0.044,-0.008
DHRS7B (UniProt Q6IAN0),0.054,0.032,-0.001,-0.018,-0.013

Target,log2 fold change [1],log2 fold change [2],log2 fold change [3],log2 fold change [4],log2 fold change [5]
DNAJB12 (UniProt Q9NXW2),-0.044,0.027,0.081,-0.011,0.011
EPHX2 (UniProt E5RI53),-0.024,–,–,–,–
DNAJC7 (UniProt Q99615),-0.045,0.043,0.072,-0.013,0
ERCC2 (UniProt P18074),0,-0.025,-0.044,-0.104,0.05
EVC2 (UniProt Q86UK5),-0.064,-0.044,-0.141,0.021,0.081
DEGS1 (UniProt O15121),0.083,0.04,-0.001,0.122,0.052
DDB1 isoform 2 (UniProt Q16531),0.028,–,–,–,–
CTNNB1 (UniProt P35222),-0.039,0.101,0.312,-0.062,-0.149
FAM241A (UniProt Q8N8J7),-0.046,0.034,0.041,0,0.008
FAM114A2 (UniProt Q9NRY5),-0.046,0.047,0.018,0.033,0.006
ECH1 (UniProt Q13011),-0.072,0.161,0.086,-0.114,-0.046
DDOST (UniProt P39656),0.018,-0.009,-0.078,-0.022,0
EIF4E2 (UniProt O60573),-0.043,-0.01,-0.007,-0.06,0.055
EDEM2 (UniProt Q9BV94),0.194,0.042,0.013,-0.046,0.012
DSN1 (UniProt Q9H410),0.02,0.016,0.059,0.045,-0.054
DBT (UniProt P11182),-0.003,-0.004,0.012,0.062,0.007
CTSC (UniProt P53634),0.018,-0.012,-0.039,-0.01,0.056
DDX4 (UniProt Q9NQI0),0.052,-0.11,0.213,0.274,0.001
EXOC2 (UniProt Q96KP1),-0.054,0.025,0.03,0.033,0.011
DYRK1A isoform 2 (UniProt Q13627),-0.062,0.059,0.085,0.026,0.011
DENND10 (UniProt Q8TCE6),0.035,0.083,0.103,0.057,-0.008
FAF2 (UniProt Q96CS3),0.002,0.025,0.067,-0.012,-0.017
ERLIN1 (UniProt O75477),-0.007,-0.036,0.002,-0.038,-0.026
CUX1 isoform 2 (UniProt Q13948),-0.067,0.013,0,0,0.023
EIF4A1 (UniProt P60842),-0.043,0.096,0.05,-0.005,-0.042
DDX5 (UniProt P17844),-0.061,0.008,0.067,-0.027,0.038
DCAF10 (UniProt Q5QP82),0.015,-0.018,0.056,0.013,-0.011
